From ChEMBL document CHEMBL3988442, “University of Dundee, Small-Polar-MMV Screening Library” (2021) come the findings set out here.

Among all 48,000 compounds or so, about 13,000 (27%) showed an effect of 50% or more. Some of the results follow.

This experiment relates to Wolbachia pipientis. In words: Anti-Wolbachia Cell-Based Screen. The experiment is classed as functional. On the set-up: scale not given: in the data most compounds retested in dose-response had high values. To be noted: 5 µM.
For `CCN(CC)CCCC(C)NC(=O)c1cccnc1-n1cccn1` (stereo not drawn), the “Percent Effect” value is -4.775%. Take `Cc1nccc(-c2ccccc2)c1C(=O)N1CC[C@](C)(O)C(C)(C)C1`: the “Percent Effect” value amounted to -0.4275%. As to `O=C(O)c1ccc(F)c(S(=O)(=O)Nc2c(F)cccc2-n2cccn2)c1`, the “Percent Effect” value was -5.743%. As for `CC1(C(=O)N2CCSCC2)CNCCO1` (stereo not drawn), the “Percent Effect” value was determined as 81.85%. Consider `Cc1ncc2c(n1)CCN(Cc1nc(Cc3ccccc3)no1)C2`, for which the “Percent Effect” value is 2.52%. On to `Cn1cc(CNC2CCc3c(ccc(=O)n3C)C2)cn1` (stereo not drawn), for which the “Percent Effect” value worked out at 106.3%. With `CCc1nccn1C1CCCN(C(=O)CCc2nc(C(C)C)no2)C1` (stereo not drawn), the “Percent Effect” value is 1.838%. As to `CCN(CC)Cc1nc2c(o1)CN(C(=O)c1ccc3ncccc3c1)C2`, the “Percent Effect” value is recorded as -8.46%. For `Cc1ccc(CN2C[C@H](OCCN(C)C)[C@H]3COC[C@H]32)o1.O=C(O)C(F)(F)F.O=C(O)C(F)(F)F` the value was 118.1%; for `CC(=O)N1CCc2c(nc(-c3cccnc3)nc2N(C)CC(O)CO)C1` (stereo not drawn), -2.171%; for `CC(C)c1cc(C(=O)N(C)Cc2cccc3ncccc23)n(C)n1`, -7.2%. With `CCC(C(=O)NCc1ccn(-c2ccc(F)cc2)n1)N1CCCC1=O` (stereo not drawn), the “Percent Effect” value is listed as 13.5%.

Take `COc1cc2c(cc1CNCc1cccnc1OC)OC(C)C2` (stereo not drawn): the “Percent Effect” value is 4.577%. Take `CN1CCOC(CNC(=O)CCCOc2ccccc2F)C1` (stereo not drawn): the “Percent Effect” value was -10.92%. As to `O=C(CCC1CCCO1)NCCCC(=O)Nc1ccc(Cl)cc1` (stereo not drawn), the “Percent Effect” value was determined as 132.9%. With `COc1ccc(N)c(N2CCN(C(C)=O)CC2)n1`, the “Percent Effect” value is recorded as -3.558%. Regarding `CN1CCN(CC2CC2)C(=O)c2cnc(N3CC[C@@H](O)C3)nc21`, the “Percent Effect” value is on record as -2.603%. On to `COCCCC1CCCCN1C(=O)c1ccc(SCCO)cc1` (stereo not drawn), for which the “Percent Effect” value is -1.649%. For `COCCc1noc(CN2CCCC(Cn3cncn3)C2)n1` (stereo not drawn) the value was 89.51%. For `O=C(NC1CCCN(c2ccccc2Cl)C1)c1nc(=O)[nH][nH]1` (stereo not drawn) the value was 109.8%.

In the case of `CC1CCN(C(=O)C(C)N2CCc3[nH]nc(C(F)(F)F)c3C2)CC1` (stereo not drawn), the “Percent Effect” value amounted to -0.1757%. On to `Cn1nc2c(cc1=O)CN(CCCOc1ccc(C#N)cc1)CC2`, for which the “Percent Effect” value was -8.416%.

Take `CCNC(=O)N1CC2=CC(C)(C)COc3ccc(OC)c(c32)C1`: the “Percent Effect” value stood at 61.47%. In the case of `Cn1ncc2c1C(COCC1CC1)CN(S(=O)(=O)C1CC1)C2` (stereo not drawn) it was -3.815%; in that of `CCN(C)c1ncnc2c1CCN(C(=O)c1cnccn1)CC2.O=C(O)C(F)(F)F`, 3.18%; in that of `Cn1c(=O)[nH]c2cc(C(=O)OCCCn3ccccc3=O)ccc21`, -6.987%. In the case of `CC(C)N(C)Cc1ccccc1CNc1ccc2nncn2n1` it was -2.79%. Regarding `COc1ccc2c(c1)CCCN2C(=O)NC1CCCCNC1=O` (stereo not drawn), the “Percent Effect” value was -4.83%. `Cn1ncc(C2CC(=O)NCc3nc4sccn4c32)c1C1CC1` (stereo not drawn): the “Percent Effect” value is recorded as -19.57%.

With `CCOCC(O)CN1CCN(C(=O)c2cc(F)cc(F)c2)CC1` (stereo not drawn), the “Percent Effect” value is recorded as 99.72%. For `COc1cccc(NC(=O)Cc2c(C)nc3c(c2C)c(=O)[nH]n3C)c1`, the “Percent Effect” value is on record as 0.5633%. With `Cc1cc(NCCSc2nccn2C)n2ncnc2n1`, the “Percent Effect” value is 81.57%. For `Cc1cc(C(=O)N(C)Cc2ccn[nH]2)c(NC(=O)C(C)(C)C)s1` the value was -4.418%. As to `CC(C)Cc1ccc(S(=O)(=O)Nc2ccc(=O)n(C)c2)cc1`, the “Percent Effect” value was -23.57%. `CCc1oc(C(=O)NCCc2cc(O)nc(C)n2)cc1CN1CCCC1`: the “Percent Effect” value is on record as -0.3531%. As for `Cc1noc([C@]23COC[C@H]2CN(C(=O)N2CCCC2)C3)n1`, the “Percent Effect” value was found to be 106.7%. Take `COc1ccc(OCc2cc(C(=O)N3CC=CC3)n[nH]2)c(Cl)c1`: the “Percent Effect” value is 6.358%. For the compound `Cn1cc(C(=O)N2CC[C@@H]3[C@@H]2CCN3c2ccccn2)cn1`, the “Percent Effect” value was -3.073%. In the case of `N#Cc1cnc(NCc2ccc(C(=O)NC3CC3)cc2)c(Cl)c1` it was -6.229%; in that of `CC(=O)c1cccc(OCC(=O)N(CC(C)C)C2CCN(C)CC2)c1`, -3.463%; in that of `Cc1cc(NC(=O)NCc2ccccc2OC(F)F)n(C)n1`, 8.208%. In the case of `COC(=O)C(NC(=O)CCc1ccco1)c1cc(F)ccc1F` (stereo not drawn), the “Percent Effect” value is on record as 117.5%.

Regarding `COC(=O)c1ccc2ccn(CC3CCCO3)c(=O)c2c1` (stereo not drawn), the “Percent Effect” value is -4.095%. Regarding `COC(=O)c1sccc1S(=O)(=O)N1CCC(Oc2ncccc2Cl)CC1`, the “Percent Effect” value is 25.07%. In the case of `Cc1ccc(CC(=O)N2CCc3nnc(N(C)C)cc3C2)cn1` it was -3.136%; in that of `Cc1ccc(CN2CC[C@H](c3nnc(-c4ccco4)o3)C2)cc1`, -0.8562%; in that of `CCOCCC(=O)NCC1CCCO1` (stereo not drawn), 5.918%.

As for `CCC(NC(=O)Cn1ccc(=O)n(C)c1=O)c1ccc(OC)cc1` (stereo not drawn), the “Percent Effect” value was 1.056%. Regarding `CCn1c(C)nnc1SCCNC(=O)Cn1cnc2ccccc2c1=O`, the “Percent Effect” value was 1.964%. In the case of `CC(NC(=O)Cc1cc2c(cc1Cl)OCCO2)c1ccncn1` (stereo not drawn), the “Percent Effect” value is given as -8.722%. For `O=C(Cc1ccc(F)cc1Cl)N[C@@H]1CCNC[C@H]1O` the value was 6.286%; for `CCNC(=O)[C@@H]1C[C@H](N)CN1Cc1ccc2cccc(Cl)c2n1`, 33.76%; for `COc1ncc(-c2nccn2C(C)CCn2cccn2)cn1` (stereo not drawn), -0.87%. On to `CCOCc1cnc2n1CCN(C(=O)c1cccc3c1OCCO3)C2C` (stereo not drawn), for which the “Percent Effect” value amounted to 83.71%. For `CCn1cnnc1C1CCN(C(=O)c2cc3c(s2)CCC3)CC1`, the “Percent Effect” value stood at -8.588%. For `CCC[C@@H]1CN(S(=O)(=O)c2ccc(OC)c(OC)c2)C[C@H]1NC(C)=O` the value was -5.851%; for `Cc1cnn(C2CN(Cc3nnc(-c4ccccc4Cl)o3)C2)c1`, 0.6902%; for `COCC(=O)N1CCC2(CCN(Cc3ccccn3)CC2)CC1`, -21.07%. With `CCn1nc(C)c(S(=O)(=O)Nc2cccc(C(=O)O)c2C)c1C`, the “Percent Effect” value is -0.6024%. For `Cc1ccc(CN2CCc3[nH]nc(C(=O)N4CCN(C)CC4)c3C2)o1.O=C(O)C(F)(F)F.O=C(O)C(F)(F)F.O=C(O)C(F)(F)F`, the “Percent Effect” value is listed as -23.43%. On to `CC(C)(C)c1nc(CN(Cc2cccs2)C2CCS(=O)(=O)C2)no1` (stereo not drawn), for which the “Percent Effect” value is reported as 9.766%. On to `OCCNc1cc(N2CCC(n3cc(C4CCCC4)nn3)CC2)ncn1`, for which the “Percent Effect” value is recorded as 104%.

Take `CC1CCN(c2ncc3c(n2)CN(c2ccc4c(c2)OCO4)C3=O)CC1`: the “Percent Effect” value turned out to be -9.746%. For `Cn1ccnc1CN1CCN(CC(=O)NCc2ccccc2F)CC1`, the “Percent Effect” value was found to be 129%. As for `CN(C)C(CNC(=O)c1nc(N2CCOCC2)ncc1Cl)c1cccs1` (stereo not drawn), the “Percent Effect” value is given as 4.739%. Regarding `CCn1cnnc1C1CCN(C(=O)COCCc2ccccc2)CC1`, the “Percent Effect” value is reported as 1.598%. In the case of `CN(CC(=O)NCc1ccccn1)C1CCCN(c2cccnn2)C1` (stereo not drawn) it was 106.6%. Regarding `Cn1cnc2c1C(COCc1cccnc1)N(Cc1ccccn1)CC2` (stereo not drawn), the “Percent Effect” value is on record as -4.63%.
